Test results published in PubChem BioAssay AID1159580 (chemical genetic matrix, 2015).
Where “and” joins values, the source holds several entries; their conditions need not be identical. Equal values may be shown once. Among all 5,500 compounds or so, about 2,000 (36%) were called active. Inconclusive results (about 18%) are left out. The list shows a part of the results. Unmarked numbers belong to inactive results. Rule as the data show it: active = normalized growth mostly below about 0.91 (no sharp cut-off); inconclusive = no clear call, values can overlap the other calls; inactive = mostly above about 0.92.

Experiment: chemical genetic growth profiling, strain panel (AID 1159580);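 also: tested at 20 µM; growth read once vehicle control cultures reached saturation at 30 °C; 1 = growth at the plate median or of vehicle wells; lower values mean less growth of the strain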
Details: S. cerevisiae deletion strains, growth OD

C=CC1=C(C)/C(=C/c2[nH]c(Cc3[nH]c(/C=C4\NC(=O)C(C)=C4C=C)c(C)c3CCC(=O)O)c(CCC(=O)O)c2C)NC1=O
normalized growth (locus YAL013W, strain DEP1, stronger effect = lower value): 1.02 | normalized growth (locus YAL021C, strain ccr4, stronger effect = lower value): 0.949 | normalized growth (locus YAL026C, strain drs2, stronger effect = lower value): 0.982 | normalized growth (locus YAL030W, strain snc1, stronger effect = lower value): 0.996 | normalized growth (locus YBL061C, strain skt5, stronger effect = lower value): 0.993 | normalized growth (locus YBR009C, strain hhf1, stronger effect = lower value): 1.03 | normalized growth (locus YBR021W, strain FUR4, stronger effect = lower value): 1.02 | normalized growth (locus YBR023C, strain chs3, stronger effect = lower value): 0.993 | normalized growth (locus YBR171W, strain sec66, stronger effect = lower value): 0.982 | normalized growth (locus YBR229C, strain ROT2, stronger effect = lower value): 1.01 | normalized growth (locus YBR231C, strain swc5, stronger effect = lower value): 1 | normalized growth (locus YBR279W, strain paf1, stronger effect = lower value): 0.995 | normalized growth (locus YCL011C, strain gbp2, stronger effect = lower value): 0.984 | normalized growth (locus YCL016C, strain dcc1, stronger effect = lower value): 0.994 | normalized growth (locus YCL029C, strain bik1, stronger effect = lower value): 1.02 | normalized growth (locus YCL061C, strain MRC1, stronger effect = lower value): 0.978 | normalized growth (locus YCL069W, strain vba3, stronger effect = lower value): 0.986 | normalized growth (locus YCR088W, strain abp1, stronger effect = lower value): 0.98 | normalized growth (locus YDL005C, strain med2, stronger effect = lower value): 0.981 | normalized growth (locus YDL035C, strain GPR1, stronger effect = lower value): 1.02 | normalized growth (locus YDL040C, strain nat1, stronger effect = lower value): 0.979 | normalized growth (locus YDL074C, strain BRE1, stronger effect = lower value): 1.03 | normalized growth (locus YDL101C, strain DUN1, stronger effect = lower value): 1.01 | normalized growth (locus YDL134C, strain PPH21, stronger effect = lower value): 1.02 | normalized growth (locus YDL185W, strain tfp1, stronger effect = lower value): 1.01 | normalized growth (locus YDL192W, strain arf1, stronger effect = lower value): 1.02 | normalized growth (locus YDR001C, strain nth1, stronger effect = lower value): 0.979 | normalized growth (locus YDR069C, strain doa4, stronger effect = lower value): 0.998 | normalized growth (locus YDR101C, strain arx1, stronger effect = lower value): 1.03 | normalized growth (locus YDR137W, strain rgp1, stronger effect = lower value): 0.931 | normalized growth (locus YDR159W, strain sac3, stronger effect = lower value): 1.02 | normalized growth (locus YDR162C, strain NBP2, stronger effect = lower value): 1.04 | normalized growth (locus YDR195W, strain ref2): 0.992 | normalized growth (locus YDR297W, strain sur2, stronger effect = lower value): 0.978 | normalized growth (locus YDR318W, strain mcm21, stronger effect = lower value): 1.02 | normalized growth (locus YDR334W, strain swr1, stronger effect = lower value): 0.955 | normalized growth (locus YDR335W, strain msn5, stronger effect = lower value): 0.974 | normalized growth (locus YDR388W, stronger effect = lower value): 1.02 | normalized growth (locus YDR392W, strain spt3, stronger effect = lower value): 0.916 | normalized growth (locus YDR502C, strain sam2, stronger effect = lower value): 1 | normalized growth (locus YEL003W, strain gim4, stronger effect = lower value): 0.981 | normalized growth (locus YEL037C, strain rad23, stronger effect = lower value): 0.984 | normalized growth (locus YEL061C, strain CIN8 (second series), stronger effect = lower value): 0.989 | normalized growth (locus YEL061C, strain CIN8, stronger effect = lower value): 1 | normalized growth (locus YER015W, strain faa2, stronger effect = lower value): 0.99 | normalized growth (locus YER016W, strain bim1, stronger effect = lower value): 0.992 | normalized growth (locus YER110C, stronger effect = lower value): 1.01 | normalized growth (locus YER111C, strain swi4, stronger effect = lower value): 1 | normalized growth (locus YER155C, strain BEM2 (second series), stronger effect = lower value): 1.02 | normalized growth (locus YER155C, strain BEM2, stronger effect = lower value): 1.01 | normalized growth (locus YER167W, strain BCK2, stronger effect = lower value): 1.01 | normalized growth (locus YFR010W, strain ubp6, stronger effect = lower value): 0.985 | normalized growth (locus YGL078C, strain dbp3, stronger effect = lower value): 1.04 | normalized growth (locus YGL086W, strain mad1, stronger effect = lower value): 1.03 | normalized growth (locus YGL167C, strain pmr1, stronger effect = lower value): 0.995 | normalized growth (locus YGL173C, strain kem1, stronger effect = lower value): 0.975 | normalized growth (locus YGL227W, strain vid30, stronger effect = lower value): 0.994 | normalized growth (locus YGL240W, strain doc1, stronger effect = lower value): 1.02 | normalized growth (locus YGL248W, strain PDE1, stronger effect = lower value): 1.02 | normalized growth (locus YGL253W, strain hxk2, stronger effect = lower value): 1.01 | normalized growth (locus YGR078C, strain PAC10, stronger effect = lower value): 1 | normalized growth (locus YGR135W, strain pre9, stronger effect = lower value): 0.993 | normalized growth (locus YGR252W, strain gcn5, stronger effect = lower value): 0.99 | normalized growth (locus YHR013C, strain ard1, stronger effect = lower value): 0.97 | normalized growth (locus YHR027C, strain rpn1, stronger effect = lower value): 0.987 | normalized growth (locus YHR030C, strain SLT2, stronger effect = lower value): 1.01 and 1.03 | normalized growth (locus YHR079C, strain IRE1 (second series), stronger effect = lower value): 1.01 | normalized growth (locus YHR079C, strain IRE1, stronger effect = lower value): 1.04 | normalized growth (locus YHR094C, strain hxt1, stronger effect = lower value): 1.01 | normalized growth (locus YHR129C, strain ARP1, stronger effect = lower value): 1 | normalized growth (locus YHR142W, strain chs7, stronger effect = lower value): 0.932 | normalized growth (locus YHR200W, strain rpn10, stronger effect = lower value): 1.02 | normalized growth (locus YIL066C, strain RNR3, stronger effect = lower value): 1.02 | normalized growth (locus YIL073C, strain SPO22, stronger effect = lower value): 1.15 | normalized growth (locus YIL125W, strain kgd1, stronger effect = lower value): 1.05 | normalized growth (locus YIR030C, strain dcg1, stronger effect = lower value): 1.02 | normalized growth (locus YJL092W, strain hpr5, stronger effect = lower value): 0.961 | normalized growth (locus YJL095W, strain BCK1 (second series), stronger effect = lower value): 0.994 | normalized growth (locus YJL095W, strain BCK1, stronger effect = lower value): 1.02 and 0.973 | normalized growth (locus YJL115W, strain asf1, stronger effect = lower value): 0.978 | normalized growth (locus YJL129C, strain trk1, stronger effect = lower value): 0.97 | normalized growth (locus YJL134W, strain LCB3, stronger effect = lower value): 1.01 | normalized growth (locus YJL154C, strain vps35, stronger effect = lower value): 0.982 | normalized growth (locus YJL164C, strain tpk1, stronger effect = lower value): 0.973 | normalized growth (locus YJL166W, strain qcr8, stronger effect = lower value): 0.997 | normalized growth (locus YJL168C, strain set2, stronger effect = lower value): 1.01 | normalized growth (locus YJL187C, strain SWE1 (second series), stronger effect = lower value): 0.998 | normalized growth (locus YJL187C, strain SWE1, stronger effect = lower value): 0.983 | normalized growth (locus YJR043C, strain POL32, stronger effect = lower value): 1.02 | normalized growth (locus YJR066W, strain TOR1, stronger effect = lower value): 1 | normalized growth (locus YJR075W, strain HOC1, stronger effect = lower value): 1.01 | normalized growth (locus YKL009W, strain mrt4, stronger effect = lower value): 1.16 [resistant] (active) | normalized growth (locus YKL068W, stronger effect = lower value): 1.03 | normalized growth (locus YKL085W, strain MDH1 (second series), stronger effect = lower value): 1.04 | normalized growth (locus YKL085W, strain MDH1, stronger effect = lower value): 1.04 | normalized growth (locus YKL160W, strain elf1, stronger effect = lower value): 0.972 | normalized growth (locus YKR001C, strain vps1, stronger effect = lower value): 1.05 | normalized growth (locus YKR026C, strain gcn3, stronger effect = lower value): 0.986 | normalized growth (locus YKR091W, strain srl3, stronger effect = lower value): 0.982 | normalized growth (locus YLL001W, strain dnm1, stronger effect = lower value): 0.988 | normalized growth (locus YLL026W, stronger effect = lower value): 0.99 | normalized growth (locus YLL041C, strain sdh2, stronger effect = lower value): 0.979 | normalized growth (locus YLR027C, strain aat2, stronger effect = lower value): 0.979 | normalized growth (locus YLR039C, strain RIC1, stronger effect = lower value): 1 | normalized growth (locus YLR058C, strain SHM2, stronger effect = lower value): 1 | normalized growth (locus YLR102C, strain apc9, stronger effect = lower value): 1.02 | normalized growth (locus YLR113W, strain HOG1, stronger effect = lower value): 0.964 | normalized growth (locus YLR221C, strain rsa3, stronger effect = lower value): 0.966 | normalized growth (locus YLR258W, strain gsy2, stronger effect = lower value): 1 | normalized growth (locus YLR262C, strain YPT6 (second series), stronger effect = lower value): 0.963 | normalized growth (locus YLR262C, strain YPT6, stronger effect = lower value): 1.08 | normalized growth (locus YLR268W, strain sec22, stronger effect = lower value): 1.03 | normalized growth (locus YLR320W, strain mms22, stronger effect = lower value): 1.02 | normalized growth (locus YLR330W, strain CHS5, stronger effect = lower value): 1.01 | normalized growth (locus YLR342W, strain FKS1 (second series), stronger effect = lower value): 1.01 | normalized growth (locus YLR342W, strain FKS1, stronger effect = lower value): 0.992 | normalized growth (locus YLR357W, strain rsc2, stronger effect = lower value): 1.01 | normalized growth (locus YLR370C, strain arc18, stronger effect = lower value): 0.976 | normalized growth (locus YLR371W, strain rom2, stronger effect = lower value): 1.03 | normalized growth (locus YLR384C, strain iki3, stronger effect = lower value): 0.987 | normalized growth (locus YLR418C, strain cdc73, stronger effect = lower value): 1.03 | normalized growth (locus YML016C, strain PPZ1, stronger effect = lower value): 1 | normalized growth (locus YML032C, strain rad52, stronger effect = lower value): 1.03 | normalized growth (locus YML120C, strain ndi1, stronger effect = lower value): 0.961 | normalized growth (locus YML124C, strain tub3, stronger effect = lower value): 1.02 | normalized growth (locus YMR058W, strain fet3, stronger effect = lower value): 0.971 | normalized growth (locus YMR078C, strain ctf18, stronger effect = lower value): 1.04 | normalized growth (locus YMR125W, strain sto1, stronger effect = lower value): 1.02 | normalized growth (locus YMR129W, stronger effect = lower value): 0.988 | normalized growth (locus YMR205C, strain PFK2, stronger effect = lower value): 1.02 | normalized growth (locus YMR223W, strain ubp8, stronger effect = lower value): 1 | normalized growth (locus YMR231W, strain pep5, stronger effect = lower value): 0.99 | normalized growth (locus YMR263W, strain SAP30, stronger effect = lower value): 1 | normalized growth (locus YMR307W, strain GAS1, stronger effect = lower value): 0.968 | normalized growth (locus YNL067W, strain RPL9B, stronger effect = lower value): 0.999 | normalized growth (locus YNL071W, strain lat1, stronger effect = lower value): 0.988 | normalized growth (locus YNL183C, strain NPR1, stronger effect = lower value): 0.919 | normalized growth (locus YNL209W, strain ssb2, stronger effect = lower value): 0.987 | normalized growth (locus YNL233W, strain BNI4, stronger effect = lower value): 1.01 | normalized growth (locus YNL248C, strain rpa49, stronger effect = lower value): 0.938 | normalized growth (locus YNL250W, strain rad50, stronger effect = lower value): 1.01 | normalized growth (locus YNL271C, strain bni1, stronger effect = lower value): 1.03 | normalized growth (locus YNL298W, strain CLA4, stronger effect = lower value): 1.02 | normalized growth (locus YNL307C, strain MCK1, stronger effect = lower value): 1.01 | normalized growth (locus YNL322C, strain KRE1 (second series), stronger effect = lower value): 0.982 | normalized growth (locus YNL322C, strain KRE1, stronger effect = lower value): 1.01 | normalized growth (locus YNR049C, strain mso1, stronger effect = lower value): 0.981 | normalized growth (locus YNR052C, strain pop2, stronger effect = lower value): 1.01 | normalized growth (locus YOL012C, strain htz1): 0.856 | normalized growth (locus YOL147C, strain pex11, stronger effect = lower value): 1.02 | normalized growth (locus YOR001W, strain rrp6, stronger effect = lower value): 0.951 | normalized growth (locus YOR061W, strain CKA2, stronger effect = lower value): 1.03 | normalized growth (locus YOR069W, strain VPS5, stronger effect = lower value): 1.01 | normalized growth (locus YOR070C, strain gyp1, stronger effect = lower value): 0.996 | normalized growth (locus YOR080W, strain dia2, stronger effect = lower value): 0.986 | normalized growth (locus YOR083W, strain WHI5, stronger effect = lower value): 0.94 | normalized growth (locus YOR106W, strain vam3, stronger effect = lower value): 0.951 | normalized growth (locus YOR136W, strain idh2, stronger effect = lower value): 1.02 | normalized growth (locus YOR144C, strain elg1, stronger effect = lower value): 1.01 | normalized growth (locus YOR184W, strain ser1, stronger effect = lower value): 1.07 | normalized growth (locus YOR231W, strain MKK1, stronger effect = lower value): 1.03 | normalized growth (locus YOR265W, strain rbl2, stronger effect = lower value): 0.985 | normalized growth (locus YOR270C, strain vph1, stronger effect = lower value): 0.971 | normalized growth (locus YOR290C, strain snf2, stronger effect = lower value): 1.01 | normalized growth (locus YOR316C, strain cot1, stronger effect = lower value): 1.02 | normalized growth (locus YPL051W, strain arl3, stronger effect = lower value): 0.969 | normalized growth (locus YPL055C, strain LGE1, stronger effect = lower value): 0.995 | normalized growth (locus YPL078C, strain atp4, stronger effect = lower value): 0.939 | normalized growth (locus YPL106C, strain sse1, stronger effect = lower value): 0.949 | normalized growth (locus YPL240C, strain hsp82, stronger effect = lower value): 0.982 | normalized growth (locus YPL241C, strain CIN2, stronger effect = lower value): 1.01 | normalized growth (locus YPL256C, strain CLN2, stronger effect = lower value): 1.06 | normalized growth (locus YPR119W, strain clb2, stronger effect = lower value): 1.01 | normalized growth (locus YPR163C, strain tif3, stronger effect = lower value): 1.02 | normalized growth (locus YPR167C, strain met16, stronger effect = lower value): 1.02 | normalized growth (strain wtn01, stronger effect = lower value): 1.04
